According to PubChem BioAssay (Tox21):
“And” between values parts separate entries of the source, which are not always exact repeats. Equal values may be shown once. Results filed as inconclusive are left out. A call without a number means that no potency is given here. A structure can be active in one record and inactive in another. The source made the active and inactive calls. Unless noted, calls come from the whole dose curve; as a rule, active = well fitted curve in the direction sought with a large enough effect in the repeat runs; inconclusive = weak or mixed curves; inactive = no such curve, though single readings can be large; an effect the other way counts as inactive or inconclusive.

Key:
[1] = Caspase-3/7 induction in HepG2 cells by small molecules, qHTS assay (AID 1346978); note: nearly all actives have a fitted effect of over 15% in size; note: potency is the fitted concentration of half-maximal effect
Outline: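 Caspase-3/7 induction was measured by Caspase-Glo 3/7 luminescence (30 min, room temperature) after a 17 hr compound exposure of wild-type HepG2 cells seeded at 2,000 per well and pre-incubated 5 hr.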

[2] = Caspase-3/7 induction in CHO-K1 cells by small molecules, qHTS cell viability counter screen (AID 1346979); note: nearly all actives have a fitted effect of over 35% in size; note: potency is the fitted concentration of half-maximal effect
Outline: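 CellTiter-Fluor viability check, qHTS format: wild-type CHO-K1, 16hr compound treatment, 1hr reagent incubation, fluorescence read.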

[3] = Caspase-3/7 induction in HepG2 cells by small molecules, qHTS cell viability counter screen (AID 1346981); note: nearly all actives have a fitted effect of over 30% in size; note: potency is the fitted concentration of half-maximal effect
Outline: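 CellTiter-Fluor fluorescence measured viability in the same wells used for Caspase-Glo 3/7. HepG2 (wild type) at 2,000 cells/well were pre-incubated 5 hr, dosed, and given reagent at 16 hr, with 1 hr further at 37C.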

[4] = target: Nuclear receptor subfamily 1 group I member 2 (Homo sapiens) (UniProt O75469); assay: Human pregnane X receptor (PXR) small molecule agonists, qHTS assay (AID 1346982); note: nearly all actives have a fitted effect of over 35% in size; note: potency is the fitted concentration of half-maximal effect
Nuclear receptor subfamily 1 group I member 2 (Homo sapiens), sequence (O75469 whole entry, looked up): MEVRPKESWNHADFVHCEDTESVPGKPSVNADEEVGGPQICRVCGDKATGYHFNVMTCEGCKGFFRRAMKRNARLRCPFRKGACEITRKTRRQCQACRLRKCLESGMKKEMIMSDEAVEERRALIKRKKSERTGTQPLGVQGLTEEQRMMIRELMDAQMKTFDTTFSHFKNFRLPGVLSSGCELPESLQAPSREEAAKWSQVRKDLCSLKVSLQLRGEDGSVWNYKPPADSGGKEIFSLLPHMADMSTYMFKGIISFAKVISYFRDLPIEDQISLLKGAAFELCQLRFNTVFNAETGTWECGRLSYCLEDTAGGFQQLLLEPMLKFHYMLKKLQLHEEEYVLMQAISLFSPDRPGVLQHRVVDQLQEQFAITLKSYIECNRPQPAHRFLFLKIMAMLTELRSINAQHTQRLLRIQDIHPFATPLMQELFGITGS
Outline: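 Agonist mode: luminescence from ONE-Glo after 24 h compound exposure at 37C in HepG2 cells carrying hPXR-responsive CYP3A4 luciferase, plated in charcoal-stripped serum medium 5 h beforehand.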

[5] = Caspase-3/7 induction in CHO-K1 cells by small molecules, qHTS assay (AID 1346980); note: nearly all actives have a fitted effect of over 15% in size
Outline: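 Luminescent Caspase-Glo 3/7 read (30min, room temperature) quantified apoptosis induction. Cells were wild-type CHO-K1, treated with compound for 17hr at 37 C and 5% CO2.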

[6] = target: Acetylcholinesterase (Homo sapiens) (UniProt P22303); assay: Acetylcholinesterase (AChE) small molecule antagonists: enzyme-based qHTS assay (AID 1347397; calls by dose curve; note: nearly all actives have a fitted effect of over 55% in size; note: potency is the fitted concentration of half-maximal effect); conditions: Potency: AChE enzyme activity inhibition
Acetylcholinesterase (Homo sapiens), sequence (P22303 whole entry, looked up): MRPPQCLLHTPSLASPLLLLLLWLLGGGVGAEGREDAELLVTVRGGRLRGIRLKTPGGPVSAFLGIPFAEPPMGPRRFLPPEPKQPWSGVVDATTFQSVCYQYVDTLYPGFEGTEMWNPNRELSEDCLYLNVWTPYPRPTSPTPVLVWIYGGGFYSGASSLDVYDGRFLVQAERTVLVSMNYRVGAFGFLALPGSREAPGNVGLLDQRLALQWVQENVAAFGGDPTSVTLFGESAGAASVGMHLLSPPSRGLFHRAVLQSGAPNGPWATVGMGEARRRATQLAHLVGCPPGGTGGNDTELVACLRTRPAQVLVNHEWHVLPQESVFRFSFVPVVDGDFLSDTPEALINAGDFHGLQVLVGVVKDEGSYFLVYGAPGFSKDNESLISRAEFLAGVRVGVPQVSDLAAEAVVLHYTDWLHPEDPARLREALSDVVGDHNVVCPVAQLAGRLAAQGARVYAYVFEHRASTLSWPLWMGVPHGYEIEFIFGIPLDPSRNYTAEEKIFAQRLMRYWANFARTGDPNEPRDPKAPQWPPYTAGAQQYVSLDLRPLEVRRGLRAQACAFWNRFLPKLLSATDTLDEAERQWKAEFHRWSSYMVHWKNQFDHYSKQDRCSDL
Outline: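 Colorimetric DTNB readout of acetylthiocholine hydrolysis, 10 min at room temperature, after 30 min room-temperature exposure of 50 mU/mL recombinant human enzyme to compound; DMSO vehicle control.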

[7] = target: Acetylcholinesterase (Homo sapiens) (UniProt P22303); assay: Acetylcholinesterase (AChE) small molecule antagonists: colormetric cell-based qHTS assay (AID 1347395; calls by dose curve; note: nearly all actives have a fitted effect of over 30% in size)
Outline: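 AChE inhibition read colorimetrically via DTNB–thiocholine in SH-SY5Y cells. Compound 30 min, substrate 90 min, both 37 C.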

[8] = target: Nuclear receptor subfamily 1 group I member 2 (Rattus norvegicus) (UniProt Q9R1A7); assay: Rat pregnane X receptor (rPXR) activation by small molecules, qHTS assay (AID 1346983); conditions: rPXR luciferase reporter cells, One-Glo luminescence, 24 h; stronger effect = higher value; note: nearly all actives have a fitted effect of over 20% in size
Nuclear receptor subfamily 1 group I member 2 (Rattus norvegicus), sequence (Q9R1A7 whole entry, looked up): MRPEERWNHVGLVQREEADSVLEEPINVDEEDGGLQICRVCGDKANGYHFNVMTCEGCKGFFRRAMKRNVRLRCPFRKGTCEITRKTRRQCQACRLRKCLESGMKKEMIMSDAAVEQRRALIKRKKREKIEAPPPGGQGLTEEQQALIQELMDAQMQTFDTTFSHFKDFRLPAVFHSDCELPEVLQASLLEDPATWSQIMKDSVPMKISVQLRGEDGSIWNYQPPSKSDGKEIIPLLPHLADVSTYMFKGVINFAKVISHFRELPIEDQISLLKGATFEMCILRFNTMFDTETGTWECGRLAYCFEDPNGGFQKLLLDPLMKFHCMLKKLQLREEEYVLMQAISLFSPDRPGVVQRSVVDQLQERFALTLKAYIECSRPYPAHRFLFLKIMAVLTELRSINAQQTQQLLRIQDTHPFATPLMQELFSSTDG
Outline: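 Luminescent readout (One-Glo luciferase, 30 min room temperature) followed 24 hr compound treatment at 37 C of rPXR cells plated 2,000 per well and preincubated 5hr; qHTS format with compounds delivered in DMSO.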

For `CCCCCCCCCc1ccc(O)cc1`, the Potency [1] was 61.8 µM (active) and 27.3 µM (active), the Potency [2] was 61.8 µM (active) and 54.5 µM (active) and the Potency [3] was 43.3 µM (active). The Potency [4] was 61.8 µM (active) and 61.1 µM (active).

With `CC(C)Nc1nc(Cl)nc(NC(C)C)n1` the Potency [1] was “inactive”, the Potency [2] was “inactive” and the Potency [5] was “inactive”. For the same compound, the Potency [3] was “inactive”, the Potency [4] was 54.4 µM (active) and 24.3 µM (active) and the Potency [6] was “inactive and 71 µM (active)”.

With `O=NN1CCOCC1` the Potency [1] was “inactive”, the Potency [2] was “inactive” and the Potency [5] was “inactive”. The Potency [3] was “inactive”, the Potency [4] was “inactive” and the Potency [6] was “inactive”.

With `CC(C)(c1ccccc1)c1ccc(O)cc1` the Potency [1] was 60.6 µM (active), the Potency [5] was “inactive” and the Potency [3] was “inactive”. For the same compound, the Potency [4] was 27.1 µM (active) and 19.3 µM (active), the Potency [7] was “inactive” and the Potency [6] was “inactive”.

For `CC1=C(C(=O)Nc2ccccc2)SCCO1`, the Potency [1] was “inactive”, the Potency [5] was “inactive” and the Potency [3] was “inactive”. For the same compound, the Potency [4] was 34.9 µM (active) and 30.6 µM (active) and the Potency [6] was “inactive”.

With `CNC(=O)CSP(=S)(OC)OC` the Potency [1] was “inactive”, the Potency [2] was 14.1 µM (active) and inactive and the Potency [5] was “inactive”. The Potency [3] was “inactive”, the Potency [4] was 62.8 µM (active) and inactive and the Potency [6] was “inactive”.

With `CCCCCCCCCCCCCl` the Potency [1] was “inactive”, the Potency [2] was “inactive” and the Potency [5] was “inactive”. The Potency [3] was “inactive”, the Potency [4] was “inactive” and the Potency [6] was “inactive”.

For `NC(=O)CN1CCCC1=O`, the Potency [1] was “inactive”, the Potency [2] was “inactive” and the Potency [5] was “inactive”. The Potency [3] was “inactive”, the max activation [8] was -4.89% (inactive) and the Potency [7] was “inactive”. The Potency [6] was “inactive”.

In the case of `CCCCOCCOC(C)=O`, the Potency [1] is reported as “inactive”, the Potency [2] is reported as “inactive” and the Potency [5] is reported as “inactive”. The Potency [3] was “inactive”, the Potency [4] was “inactive” and the Potency [6] was “inactive”.

With `CCOP(=O)(O)OCC` (tested in a mixture with another compound) the Potency [1] was “inactive”, the Potency [2] was “inactive and 24.1 µM (active)” and the Potency [5] was “inactive”. For the same compound, the Potency [3] was “inactive and 68 µM (active)”, the Potency [4] was “inactive and 4.29 µM (active)” and the Potency [6] was “inactive and 31.4 µM (active)”.

In the case of `COC(=O)Nc1nc2ccccc2[nH]1`, the Potency [1] is reported as 6.11 µM (active) and inactive, the Potency [5] is reported as “inactive” and the Potency [3] is reported as “inactive”. The Potency [4] was 54.5 µM (active), the Potency [7] was “inactive” and the Potency [6] was “inactive”.
